Screens (PubChem BioAssay)
Pf Dd2 inh: P. falciparum Dd2 growth inhibitors, primary screen, SYBR Green fluorescence, single dose replicates | 72 h; active compounds read low | activity change, % at 10 µM | 2.3% of 94,000 active | AID 1159554, 2015; in the data active = activity change below about -80%
C diff growth: C. difficile growth inhibitors, primary screen, HTS; Clostridium difficile clinical isolate growth, OD600, 24 h; active compounds read low; growth activity, negative = inhibition, % at 16 µg/mL (by protocol); 0.25% of 86,000 active; AID 1259249, 2017;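 active = mean growth activity at or below -80% and every replicate also at or below -80%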;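 also: 0% = DMSO wells and -100% = levofloxacin 16 µg/mL wells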
* marks the source's active call; other numbers are inactive results. Most compounds without a hit are left out; they make up all but 2.3% or so of the library.

`C[C@H]1CN([C@@H](C)CO)C(=O)c2cccc(NC(=O)CCCCCC(=O)Nc3ccccc3N)c2O[C@@H]1CN(C)CC1CC1` gave Pf Dd2 inh -78 and C diff growth -17.
Screening COc1cccc(-c2cnc3c(c2)C(=O)N([C@H](C)CO)C[C@H](C)[C@H](CN(C)S(=O)(=O)c2cccc(OC)c2)O3)c1 returned Pf Dd2 inh -20.
Cc1noc(C)c1NC(=O)N(C)C[C@H]1Oc2ccc(NC(=O)C3CC3)cc2CC(=O)N([C@@H](C)CO)C[C@H]1C was read as Pf Dd2 inh -83* and C diff growth 4.
Screening COc1ccc2c3c(n(C)c2c1)[C@@H](CO)N(C(=O)Nc1cccc(F)c1)CC31CN(Cc2nccs2)C1 returned Pf Dd2 inh -85* and C diff growth -10.
For C[C@H](CO)N1C[C@H](C)[C@H](CN(C)C(=O)NC2CCCCC2)Oc2ccc(NS(C)(=O)=O)cc2CC1=O the results were Pf Dd2 inh 9 and C diff growth -1.
For Cc1noc(C)c1NC(=O)Nc1ccc2c(c1)C(=O)N([C@H](C)CO)C[C@H](C)[C@@H](CN(C)C(=O)Nc1ccc(C(F)(F)F)cc1)OCCCC[C@H](C)O2 the results were Pf Dd2 inh -77 and C diff growth 0.
For O=S(=O)(N[C@@H]1CC[C@@H](CCn2cc(C3CC3)nn2)O[C@@H]1CO)c1ccc(Cl)cc1 the results were Pf Dd2 inh -11 and C diff growth -1.
For C[C@@H]1CCCCO[C@@H](CN(C)S(=O)(=O)c2ccc(Cl)cc2)[C@H](C)CN([C@@H](C)CO)C(=O)c2cc(NC(=O)C3CCCCC3)ccc2O1 the results were Pf Dd2 inh -73 and C diff growth -1.
`C[C@H]1CN([C@@H](C)CO)C(=O)c2cccc(NC(=O)c3nc4ccccc4s3)c2O[C@@H]1CN(C)Cc1ccc(C(F)(F)F)cc1` gave Pf Dd2 inh -45.
For CCCNC(=O)C[C@H]1C[C@H]2c3cc(NC(=O)NC4CCCCC4)ccc3O[C@H]2[C@@H](CO)O1 the results were Pf Dd2 inh 23 and C diff growth -8.
Screening COc1ccc(NC(=O)Nc2ccc3c(c2)C(=O)N([C@H](C)CO)C[C@H](C)[C@@H](CN(C)Cc2ccc(Cl)c(Cl)c2)OCCCC[C@@H](C)O3)cc1 returned Pf Dd2 inh -1 and C diff growth 0.
COc1ccc(NC(=O)Nc2ccc3c(c2)C(=O)N([C@@H](C)CO)C[C@H](C)[C@@H](CN(C)Cc2ccc(Cl)c(Cl)c2)OCCCC[C@@H](C)O3)cc1 was read as Pf Dd2 inh -87* and C diff growth 0.
COc1ccc(CN(C)C[C@@H]2OCCCC[C@H](C)Oc3ccc(NC(=O)Nc4ccc(C(F)(F)F)cc4)cc3C(=O)N([C@@H](C)CO)C[C@H]2C)cc1 was read as Pf Dd2 inh -49 and C diff growth -83*.
For CO[C@H]1CN(C)C(=O)c2cc(NC(=O)CC(F)(F)F)ccc2OC[C@H](C)N(C(=O)C2CC2)C[C@@H]1C the results were Pf Dd2 inh 34 and C diff growth -3.
For COc1ccccc1NC(=O)Nc1ccc2c(c1)C(=O)N(C)C[C@@H](OC)[C@H](C)CN(Cc1ccccc1Cl)[C@H](C)CO2 the results were Pf Dd2 inh -67 and C diff growth 0.
For C[C@@H]1CN([C@H](C)CO)C(=O)c2cc(NC(=O)Nc3ccc4c(c3)OCO4)ccc2O[C@@H](C)CCCCO[C@@H]1CN(C)S(=O)(=O)c1ccc(F)cc1 the results were Pf Dd2 inh -84* and C diff growth 5.
For COc1ccc(S(=O)(=O)N(C)C[C@@H]2Oc3cc(-c4ccccc4OC)ccc3S(=O)(=O)N([C@H](C)CO)C[C@@H]2C)cc1 the results were Pf Dd2 inh -50 and C diff growth 6.
C[C@@H]1CCCCO[C@H](CN(C)Cc2ccc3c(c2)OCO3)[C@@H](C)CN([C@H](C)CO)C(=O)c2cc(NC(=O)Nc3cccc4ccccc34)ccc2O1 was read as Pf Dd2 inh 16.
Screening CC(C)C#Cc1ccc([C@H]2[C@@H](CO)N3CCCCN(C(=O)c4ccc(F)cc4)C[C@H]23)cc1 returned Pf Dd2 inh -40 and C diff growth 69.
C[C@@H]1CN([C@@H](C)CO)C(=O)c2cccc(NC(=O)Nc3ccc4c(c3)OCO4)c2O[C@@H]1CN(C)Cc1ccc(-c2ccccc2)cc1 was read as Pf Dd2 inh -47 and C diff growth -96*.
CC(C)CC#Cc1cnc2c(c1)C(=O)N([C@@H](C)CO)C[C@@H](C)[C@@H](CN(C)C(=O)c1ccccc1)O2 was read as Pf Dd2 inh -3 and C diff growth 2.
For COc1ccc(NC(=O)Nc2ccc3c(c2)C(=O)N([C@@H](C)CO)C[C@H](C)[C@H](CN(C)S(=O)(=O)c2ccc(OC)cc2)OCCCC[C@@H](C)O3)cc1 the results were Pf Dd2 inh -88* and C diff growth 4.
`COc1ccc(CN(C)C[C@@H]2Oc3ccc(NC(=O)Nc4ccc(C(F)(F)F)cc4)cc3CC(=O)N([C@@H](C)CO)C[C@@H]2C)cc1` gave Pf Dd2 inh 17 and C diff growth 47.
Screening C[C@@H]1CN([C@H](C)CO)C(=O)Cc2cc(NC(=O)Nc3ccc(C(F)(F)F)cc3)ccc2O[C@@H]1CN(C)C(=O)Nc1cccc2ccccc12 returned Pf Dd2 inh -69 and C diff growth 2.
